Results taken from PubChem BioAssay (NCI).
Compounds without any hit were thinned out: in the full panel of roughly 79,000, 15% have a hit. Activity calls are given as the source filed them. Cut-off read from the data, not from the text of the source: active = growth inhibition above about 70%; inactive = the rest.

Experiments:
[1] = NCI Yeast Anticancer Drug Screen. Data for the rad52 strain (AID 147);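 note: 0% = growth of vehicle-treated control cultures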; details: S. cerevisiae rad52 mutant growth inhibition, active compounds read high
How it was run: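 Read-out: growth inhibition versus vehicle-treated controls. Cells were a DNA repair-deficient yeast strain treated with compounds.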

[2] = NCI Yeast Anticancer Drug Screen. Data for the wt1 strain (AID 149);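 note: 0% = growth of vehicle-treated wt1 cultures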; details: S. cerevisiae wt1 strain (SPY 50644) growth inhibition, active compounds read high
How it was run: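 Using yeast strain wt1, compound-induced growth inhibition was determined against vehicle-treated cultures.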

[3] = NCI Yeast Anticancer Drug Screen. Data for the rad50EPP+ strain (AID 151);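 note: 0% = growth of vehicle-treated control cultures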; details: S. cerevisiae rad50 mutant strain, active compounds read high
How it was run: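 Growth inhibition read against vehicle controls in rad50EPP+ yeast, a strain altered in DNA damage repair, after compound exposure.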

[4] = NCI Yeast Anticancer Drug Screen. Data for the rad50 strain (AID 155);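 note: 0% = growth of vehicle-only cultures of the same strain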; details: S. cerevisiae rad50 strain growth inhibition, active compounds read high
How it was run: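 Relative growth inhibition (compound vs vehicle) was measured in yeast with a defined repair-gene alteration.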

[5] = NCI Yeast Anticancer Drug Screen. Data for the mec2-1 strain (AID 157); details: S. cerevisiae mec2-1 strain, active compounds read high
How it was run: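 Yeast mec2-1 mutant treated with compound. Readout: growth inhibition vs vehicle controls.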

[6] = NCI Yeast Anticancer Drug Screen. Data for the rad14 strain (AID 159);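 note: 0% = growth of vehicle-treated control cultures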; details: S. cerevisiae rad14 strain growth inhibition, active compounds read high
How it was run: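 Screen for anticancer potential: a yeast strain altered in DNA damage repair is grown with compound, and reduced growth is quantified against vehicle controls.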

[7] = NCI Yeast Anticancer Drug Screen. Data for the sgs1 mgt1 strain (AID 161);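 note: 0% = growth of cultures given vehicle only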; details: S. cerevisiae sgs1 mgt1 strain, active compounds read high
How it was run: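 Test agents were incubated with a DNA-repair-mutant yeast strain. Growth was then read and compared against vehicle-treated controls.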

[8] = NCI Yeast Anticancer Drug Screen. Data for the CLN2oe strain (AID 163);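 note: 0% = growth of vehicle-only control cultures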; details: S. cerevisiae CLN2oe strain, active compounds read high
How it was run: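 Read-out: yeast growth inhibition, expressed relative to vehicle-only controls. The strain bears an engineered cell-cycle alteration.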

[9] = NCI Yeast Anticancer Drug Screen. Data for the cln2 rad14 strain (AID 165);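 note: 0% = growth equal to vehicle treated cultures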; details: S. cerevisiae cln2 rad14 strain, active compounds read high
How it was run: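 cln2 rad14 yeast strain; compound exposure; growth inhibition read vs vehicle controls.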

[10] = NCI Yeast Anticancer Drug Screen. Data for the bub3 strain (AID 167); details: S. cerevisiae bub3 mutant strain, active compounds read high
How it was run: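 Screening used yeast with an engineered genetic alteration affecting cell cycle control. Compound-exposed cultures were compared with vehicle cultures, and reduced growth was taken as inhibition.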

[11] = NCI Yeast Anticancer Drug Screen. Data for the wt2 strain (AID 169);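 note: 0% = growth of vehicle-treated yeast cultures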; details: S. cerevisiae wt2 strain growth inhibition, active compounds read high
How it was run: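 Read-out: growth inhibition versus vehicle-treated control cultures after compound exposure of the yeast strain.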

[12] = NCI Yeast Anticancer Drug Screen. Data for the mlh1 strain (AID 171);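 note: 0% = growth of vehicle-treated control cultures of the same strain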; details: S. cerevisiae mlh1 strain growth inhibition, active compounds read high
How it was run: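 Read-out: growth inhibition versus vehicle controls. Strain: engineered yeast with a defined DNA repair or cell cycle defect, compound-treated.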

[13] = NCI Yeast Anticancer Drug Screen. Data for the sgs1 strain (AID 173);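 note: 0% = growth of vehicle-only control cultures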; details: S. cerevisiae sgs1 mutant, active compounds read high
How it was run: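 Read-out: yeast growth inhibition relative to vehicle controls, following compound exposure of a strain with a defined DNA repair/cell cycle alteration.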

[14] = NCI Yeast Anticancer Drug Screen. Data for the mlh1 rad18 strain (AID 175); details: S. cerevisiae mlh1 rad18 strain growth inhibition, active compounds read high
How it was run: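 Yeast w/ defined DNA-repair lesions; compound exposure; growth vs vehicle controls → % inhibition.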

[15] = NCI Yeast Anticancer Drug Screen. Data for the rad18 strain (AID 177); details: S. cerevisiae rad18 mutant growth inhibition, active compounds read high
How it was run: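 Readout: growth inhibition vs vehicle controls. Cells: genetically altered yeast strain, DNA repair defect.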

[16] = at 5.0 µM (retest, dose inferred, filed as 0.5)
[17] = at 50.0 µM (retest, dose inferred, filed as 5.0)

Measured: growth inhibition

Oc1ccccc1N=Cc1ccc(Cl)cc1
active: [4]; at 100.0 µM 82% | [10]; at 11.0 µM 70% | [10]; at 33.0 µM 78% | [10]; [17] 73% | [10]; at 50.0 µM 71.5% | [10]; at 100.0 µM 81% | [15]; at 100.0 µM 87%
inactive: [1]; at 1.2 µM 5% | [1]; at 3.7 µM 10% | [1]; at 11.0 µM 20% | [1]; at 33.0 µM 29% | [1]; at 100.0 µM 39% | [2]; at 1.2 µM 14% | [2]; at 3.7 µM 12% | [2]; at 11.0 µM 10% | [2]; at 33.0 µM 15% | [2]; at 100.0 µM 17% | [3]; at 1.2 µM 6% | [3]; at 3.7 µM 21% | [3]; at 11.0 µM 35% | [3]; at 33.0 µM 52% | [3]; at 100.0 µM 59% | [4]; at 1.2 µM 9% | [4]; at 3.7 µM 54% | [4]; [16] 16% | [4]; at 11.0 µM 42% | [4]; at 33.0 µM 59% | [4]; [17] 26% | [4]; at 50.0 µM 32% | [5]; at 1.2 µM 17% | [5]; at 3.7 µM 16% | [5]; [16] -23% | [5]; at 11.0 µM 18% | [5]; at 33.0 µM 22% | [5]; [17] 24% | [5]; at 50.0 µM 29.1% | [5]; at 100.0 µM 40% | [6]; at 1.2 µM 5% | [6]; at 3.7 µM 5% | [6]; at 11.0 µM 11% | [6]; at 33.0 µM 20% | [6]; at 100.0 µM 34% | [7]; [16] 20% | [7]; [17] 24% | [7]; at 50.0 µM 25.6% | [8]; at 1.2 µM -4% | [8]; at 3.7 µM -2% | [8]; at 11.0 µM -1% | [8]; at 33.0 µM 1% | [8]; at 100.0 µM 9% | [9]; [16] 2% | [9]; [17] 14% | [9]; at 50.0 µM -9.8% | [10]; at 1.2 µM 33% | [10]; at 3.7 µM 55% | [10]; [16] 56% | [11]; at 1.2 µM 14% | [11]; at 3.7 µM 16% | [11]; at 11.0 µM 4% | [11]; at 33.0 µM 8% | [11]; at 100.0 µM 13% | [12]; at 1.2 µM 12% | [12]; at 3.7 µM 10% | [12]; at 11.0 µM 11% | [12]; at 33.0 µM 18% | [12]; at 100.0 µM 27% | [13]; at 1.2 µM 17% | [13]; at 3.7 µM 13% | [13]; at 11.0 µM 19% | [13]; at 33.0 µM 23% | [13]; at 100.0 µM 29% | [14]; [16] 41% | [14]; [17] 53% | [14]; at 50.0 µM 60.5% | [15]; at 1.2 µM 17% | [15]; at 3.7 µM 30% | [15]; at 11.0 µM 43% | [15]; at 33.0 µM 64%

O/N=C/C1c2ccccc2-c2ccccc21
active: [1]; at 100.0 µM 97% | [4]; at 100.0 µM 97% | [5]; at 50.0 µM 99% | [5]; at 100.0 µM 72% | [6]; at 100.0 µM 96% | [9]; at 50.0 µM 96% | [10]; at 50.0 µM 98.8% | [11]; at 100.0 µM 70% | [13]; at 100.0 µM 88% | [14]; at 50.0 µM 97.3%
inactive: [1]; at 1.2 µM 0% | [1]; at 3.7 µM 6% | [1]; at 11.0 µM 20% | [1]; at 33.0 µM 58% | [2]; at 1.2 µM -4% | [2]; at 3.7 µM -4% | [2]; at 11.0 µM -7% | [2]; at 33.0 µM 20% | [2]; at 100.0 µM 49% | [3]; at 1.2 µM -1% | [3]; at 3.7 µM 7% | [3]; at 11.0 µM 9% | [3]; at 33.0 µM 28% | [3]; at 100.0 µM 51% | [4]; at 1.2 µM -1% | [4]; at 3.7 µM -6% | [4]; [16] -199% | [4]; at 11.0 µM 24% | [4]; at 33.0 µM 62% | [4]; [17] 58% | [4]; at 50.0 µM 56.2% | [5]; at 1.2 µM 3% | [5]; at 3.7 µM 1% | [5]; [16] -53% | [5]; at 11.0 µM -15% | [5]; at 33.0 µM 21% | [5]; [17] -13% | [6]; at 1.2 µM -1% | [6]; at 3.7 µM -1% | [6]; at 11.0 µM 9% | [6]; at 33.0 µM 51% | [7]; [16] -59% | [7]; [17] 30% | [7]; at 50.0 µM 50.8% | [8]; at 1.2 µM -3% | [8]; at 3.7 µM -3% | [8]; at 11.0 µM -6% | [8]; at 33.0 µM 2% | [8]; at 100.0 µM 53% | [9]; [16] -57% | [9]; [17] 8% | [10]; at 1.2 µM -6% | [10]; at 3.7 µM -2% | [10]; [16] -70% | [10]; at 11.0 µM -7% | [10]; at 33.0 µM 0% | [10]; [17] -15% | [10]; at 100.0 µM 59% | [11]; at 1.2 µM -1% | [11]; at 3.7 µM -2% | [11]; at 11.0 µM -3% | [11]; at 33.0 µM 22% | [12]; at 1.2 µM 4% | [12]; at 3.7 µM -6% | [12]; at 11.0 µM -3% | [12]; at 33.0 µM 18% | [12]; at 100.0 µM 64% | [13]; at 1.2 µM 0% | [13]; at 3.7 µM -2% | [13]; at 11.0 µM 0% | [13]; at 33.0 µM 44% | [14]; [16] -102% | [14]; [17] 39%
